In the library only some 2.5% were active in any assay of this set; here they are far more common.
UHRF1 MBD2 ctr: UHRF1 methyl-DNA binding inhibition; UHRF1 binding to methylated oligo, TR-FRET; inhibition, % at 4.4 µM; actives 0.75% (n = 370,000); in the data active = inhibition above about 21%;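 note: UHRF1 SRA domain binding a hemimethylated CpG hairpin DNA probe; 0% = median of test compound wells and 100% = reference inhibitor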
MBD2 DNA inh: blocks human MBD2 binding to methylated DNA. TR-FRET, MBD2 binding to methylated oligonucleotide. actives 0.31% (n = 370,000). inhibition, % at 4.4 µM. AID 686964. Q9UBB5; in the data active = inhibition above about 13%
LEDGF integ inh: blocks HIV-1 LEDGF/p75-dependent DNA integration; actives 0.64% (n = 370,000); TR-FRET IN-LEDGF/p75 DNA integration, Eu/Cy5; inhibition, % at 3.7 µM;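 active = inhibition above the screen-wide mean plus 3 SD, cut at about 13% in these data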;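 note: signal is the Cy5 over europium emission ratio at 671 and 618 nm; 0% = plate median of compound wells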
PRMT1 FP inh: blocks human protein arginine methyltransferase 1. recombinant PRMT1, activity-based probe fluorescence polarization. inhibition, % at 2.79 µM. actives 1.3% (n = 370,000);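 active = inhibition above about 21% made by adding two undisclosed values, limit read from the data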
Target sequence (Q99873 whole entry, looked up): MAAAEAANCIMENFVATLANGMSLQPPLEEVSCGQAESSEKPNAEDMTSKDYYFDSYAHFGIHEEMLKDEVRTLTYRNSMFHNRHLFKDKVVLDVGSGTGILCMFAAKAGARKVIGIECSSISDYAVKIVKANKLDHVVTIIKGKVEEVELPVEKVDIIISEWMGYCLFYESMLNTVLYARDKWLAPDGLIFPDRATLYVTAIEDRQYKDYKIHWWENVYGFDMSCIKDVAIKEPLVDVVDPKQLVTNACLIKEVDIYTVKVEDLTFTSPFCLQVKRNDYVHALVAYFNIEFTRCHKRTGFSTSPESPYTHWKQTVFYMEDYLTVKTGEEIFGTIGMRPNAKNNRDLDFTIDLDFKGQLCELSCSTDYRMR
PRMT1 confirm: PRMT1 (human) inhibition, FP confirmation. recombinant His-PRMT1, activity-based probe fluorescence polarization. actives 42% (n = 3,300). inhibition, % at 2.79 µM. shares compounds with PRMT1 FP inh;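 active = mean inhibition across replicates above the hit cutoff derived for the earlier primary screen, cut at about 22% in these data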
* marks the source's active call; other numbers are inactive results; · = not tested or not shown.

SMILES	UHRF1 MBD2 ctr	MBD2 DNA inh	LEDGF integ inh	PRMT1 FP inh	PRMT1 confirm
OCC[C@@H]1C[C@H](O)[C@@H](O)[C@]2(CCCCO2)O1	2	0	-1	1	·
Cn1ccc2ccc(-c3ccc4c(c3)[C@]3(CCC[C@@H](OCc5ccccc5)[C@@H]3NC(=O)CCc3ccccc3)C(=O)N4Cc3ccccc3)cc21	-1	-2	-2	5	·
CCN(Cc1ccccc1)S(=O)(=O)CCNC(=O)c1ccccc1	-3	1	1	33*	1
COc1ccccc1N1C(=O)C2CC(C)=C(C)CC2C1=O (configuration not stated)	1	-1	1	-2	·
COC(=O)c1ccc(NC(=S)Nc2ccc(O)cc2)cc1	-5	2	5	4	·
CC(=O)c1c(C(C)=O)c(C)n(-c2cccc([N+](=O)[O-])c2)c1C	-2	0	1	-2	·
Cc1ccc(S(=O)(=O)N2C3CCCCC3O[C@H]2CC(=O)OCc2ccccc2)cc1 (some centres not stated)	3	4	-2	1	·
O=C(O)c1cccc2c1C(=O)c1ccc(N3CCCC3)cc1S2(=O)=O	-10	-12	1	27*	30*
Cn1c(Cc2csc(N)n2)nnc1SCC(=O)NC1CCCCC1	0	-7	2	-5	·
O=C(CC(SCCO)c1ccc2c(c1)OCO2)c1cccs1 (configuration not stated)	0	-3	-1	30*	32*
CCn1c(SCC(=O)Nc2ccc3c(c2)c2ccccc2n3CC)nnc1-c1ccco1	0	-2	5	43*	26*
O=C(NCc1ccc2c(c1)OCO2)c1nc(S(=O)(=O)Cc2ccccc2F)ncc1Cl	4	2	0	29*	22*
Cc1cccc(C)c1NC(=O)COC(=O)CCc1c[nH]c2ccccc12	-2	-1	-4	30*	-1
CN(CC(=O)Nc1ccc(Cl)cc1)CC(=O)N1CCc2ccccc21	0	-6	-4	-3	·
Cc1c(Cl)cccc1NC(CC(=O)c1ccccc1)C(=O)O (configuration not stated)	1	0	-2	35*	10
COc1ccc(-c2cc(C(=O)OCC(=O)c3c(N)n(C)c(=O)n(C)c3=O)c3ccccc3n2)cc1	1	-2	1	-5	·
Cc1cccc(C)c1NC(=O)CSCC(=O)c1ccc(O)c(O)c1	2	-1	-2	39*	62*
CCCNC(=O)C1(C)CCN(Cc2ccc(OCc3ccccc3)cc2)C1 (configuration not stated)	4	2	1	3	·
CCCC1CCC2(CCC(=O)N2CCSc2ccccc2)CC1 (configuration not stated)	-2	-5	6	-4	·
CC(=O)C1=C(C)Nc2cc(C(F)(F)F)ccc2S1	-2	2	-2	28*	13
Cc1cc(C)cc(OC2CCCCC2NS(=O)(=O)c2ccccc2)c1 (configuration not stated)	0	-3	-2	2	·
Cc1ccc(NC(=O)/C(=C/c2ccncc2)NC(=O)c2ccccc2)cc1	-2	1	1	2	·
O=C(CSc1nc2ccccc2[nH]1)N/N=C/c1ccco1	0	0	-2	-3	·
O=C(O)c1cccc(-n2cccc2/C=C2\NC(=O)N(Cc3ccc(F)cc3)C2=O)c1	9	1	2	5	·
Nc1cccn2c(-c3ccc(Cl)c(Cl)c3)cnc12	-3	0	2	32*	-3
SMILES	UHRF1 MBD2 ctr	MBD2 DNA inh	LEDGF integ inh	PRMT1 FP inh	PRMT1 confirm
O=C1C=CC(=Nc2ccc3c(c2)Cc2cc(F)ccc2-3)O1	-7	3	4	74*	87*
Cc1ccc(-n2c(SCC(=O)Nc3ccc4c5c(cccc35)CC4)nc(O)c(C)c2=O)cc1	1	2	0	37*	31*
COCCNC(=O)c1cc(-c2ccccc2)sc1N	4	-1	-1	32*	-2
C#CCN(C)S(=O)(=O)c1ccc(N2CCCC2)cc1Br	-1	0	-4	2	·
O=C1C2C3C=CC(CNS(=O)(=O)c4ccccc4)(O3)C2C(=O)N1c1ccc(Cl)cc1 (configuration not stated)	3	5	-1	80*	69*
CNC(=O)/C=C1\NC(C)(C)Cc2ccccc21	1	-2	1	41*	55*
CCN1C(=O)[C@H]2[C@H]3CN=C(SCC(=O)c4ccccc4)N3[C@@](C)(C(=O)OC)[C@H]2C1=O	-3	3	2	83*	73*
N#Cc1nccnc1S(=O)(=O)c1cccs1	1	5	-5	84*	82*
O=C(Nc1cccc(N2C(=O)C=CC2=O)c1)c1cccs1	1	1	7	86*	94*
Cc1cc(C(=O)OCC(=O)Nc2c(F)cccc2F)c(C)n1-c1ccccc1	-1	-4	1	-1	·
